PolyA inh: polyadenylation inhibitors in yeast reporter cells, primary screen, luminescence, S. cerevisiae; actives 0.02% (n = 300,000); AID 1875, 2009; S. cerevisiae SKY197-pL101 polyadenylation reporter, beta-gal luminescence; efflux-impaired pdr1/pdr3 knockout yeast; score 100 = 6 SD above DMSO; activity score, % at 12 µM;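 active = lowest replicate activity score at least 50, where 100 means six control SD above control mean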;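 also: yeast exposed to compound for 9 h at 30 °C; higher score means more reporter readthrough which indicates perturbed polyadenylation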
ssDAF12 agonist: S. stercoralis DAF-12 nuclear receptor activators, primary screen, cell-based, luminescence, HEK293, GRIP1 co-expression, lit1-tk-luc | Nuclear hormone receptor DAF-12 (Strongyloides stercoralis) | HEK293 ssDAF-12/GRIP1 lit1-tk-luc reporter; % of 3 µM dafachronic acid response | activation, % at 6.8 µM | actives 1% (n = 370,000);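 active = activation above the mean over all tested compounds plus 3 SD, cut at about 0.9% in these data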;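 also: 0% = DMSO-only wells and 100% = 3 µM delta7-dafachronic acid wells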
DAX1 inh-1: DAX1 (NR0B1) inhibitors, primary screen, cell-based, HEK293, Gal4-DAX1, luciferase luminescence. HEK293 Gal4-DAX1 luciferase reporter. inhibition, % at 6.75 µM. actives 0.99% (n = 340,000). AID 504766, 2011;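 active = inhibition above the mean over all tested compounds plus 3 SD, cut at about 4.2% in these data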;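 also: 0% = DAX1-transfected cells with DMSO and 100% = empty-vector control cells with DMSO; inhibition shows as a rise in luminescence from relieved DAX1 repression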
Target sequence (P51843 207-470 limits assumed): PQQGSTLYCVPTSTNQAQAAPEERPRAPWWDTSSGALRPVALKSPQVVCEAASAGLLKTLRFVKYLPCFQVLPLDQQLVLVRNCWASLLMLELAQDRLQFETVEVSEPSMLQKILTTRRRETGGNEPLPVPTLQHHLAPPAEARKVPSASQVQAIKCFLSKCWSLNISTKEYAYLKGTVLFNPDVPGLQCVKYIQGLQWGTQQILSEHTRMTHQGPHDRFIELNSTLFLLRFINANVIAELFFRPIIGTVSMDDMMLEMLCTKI
hcDAF12 agonist: H. contortus DAF-12 nuclear receptor activators, primary screen, cell-based, luminescence, HEK293, lit1-tk-luc reporter. HEK293 hcDAF-12 lit1-tk-luc reporter; 0% DMSO, 100% Δ7-dafachronic acid. activation, % at 6.8 µM. actives 1.4% (n = 370,000). AID 652067, 2013;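 active = activation above the mean of all tested compounds plus 3 SD, cut at about 5.5% in these data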;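 also: 100% = response to 3 µM Δ7-dafachronic acid high control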
hgDAF-12 ag: H. glycines DAF-12 receptor agonists, primary screen, cell-based, luminescence, HEK293, GAL4 fusion, UAS-luciferase; activation, % at 6.8 µM; AID 687014, 2013; HEK293 GAL4-hgDAF12 UAS-luciferase reporter, agonist luminescence; normalized to butyrate control; actives 1.8% (n = 370,000);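 active = activation above a cutoff set at the mean of all screened compounds plus 3 SD, cut at about 10% in these data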;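 also: 0% = DMSO wells and 100% = sodium butyrate wells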
DAX1 inh-2: DAX1 (NR0B1) inhibitors on StAR promoter, primary screen, cell-based, luminescence, SF-1 (NR5A1), full-length DAX-1. HEK293T StAR-luciferase reporter, SF-1/DAX-1 repression relief. inhibition, % at 6.8 µM. actives 1.1% (n = 370,000). AID 652010, 2013;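 active = inhibition above the mean over all tested compounds plus 3 SD, cut at about 3.6% in these data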;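 also: 0% = DAX-1 cells with DMSO and 100% = cells lacking DAX-1 with DMSO; higher inhibition means more luminescence from relief of DAX-1 repression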
DAX1 inh confirm: DAX1 (NR0B1) inhibitors relieving SF-1 repression, confirmation, cell-based, luminescence, HEK293T, full-length DAX-1, SF-1 activated StAR promoter | AID 652134, 2013 | actives 87% (n = 2,400) | shares compounds with DAX1 inh-2 | HEK293T StAR-promoter luciferase reporter, SF-1/DAX-1 repression | inhibition, % at 6.8 µM;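 active = inhibition above the average of every tested compound plus 3 SD, cut at about 3.8% in these data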;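 also: 0% = DAX-1 cells with DMSO and 100% = no DAX-1 control cells with DMSO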
SF1 AF2mut Luc: StAR reporter signal changes without DAX1, counter-screen for DAX1 inhibitor project, cell-based, luminescence, AF-2 mutant SF-1, transactivation; HEK293 StAR-luciferase, SF-1 AF2 mutant; actives 78% (n = 2,400); inhibition, % at 6.8 µM; shares compounds with DAX1 inh-2;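 active = inhibition above the mean of all tested compounds plus 3 SD, cut at about 3% in these data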;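 also: 0% = DAX-1 transfected cells with DMSO and 100% = cells without DAX-1 with DMSO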
LXR ag: LXR agonists, Gal4 luciferase reporter, confirmation, counter-screen for hcDAF-12 agonist project, cell-based, luminescence, HEK293, H. contortus campaign. shares compounds with hcDAF12 agonist. 3,400 tested, under 10 active. activation, % at 6.8 µM. HEK293 Gal4-LXR tk-luc reporter, 24 h; normalized: DMSO 0%, positive control 100%. AID 743027, 2013;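 active = mean percent activation of the reporter above a cutoff set as the average over tested compounds plus their standard deviation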
Target sequence (P55055 whole entry, looked up, the tested form may be a part): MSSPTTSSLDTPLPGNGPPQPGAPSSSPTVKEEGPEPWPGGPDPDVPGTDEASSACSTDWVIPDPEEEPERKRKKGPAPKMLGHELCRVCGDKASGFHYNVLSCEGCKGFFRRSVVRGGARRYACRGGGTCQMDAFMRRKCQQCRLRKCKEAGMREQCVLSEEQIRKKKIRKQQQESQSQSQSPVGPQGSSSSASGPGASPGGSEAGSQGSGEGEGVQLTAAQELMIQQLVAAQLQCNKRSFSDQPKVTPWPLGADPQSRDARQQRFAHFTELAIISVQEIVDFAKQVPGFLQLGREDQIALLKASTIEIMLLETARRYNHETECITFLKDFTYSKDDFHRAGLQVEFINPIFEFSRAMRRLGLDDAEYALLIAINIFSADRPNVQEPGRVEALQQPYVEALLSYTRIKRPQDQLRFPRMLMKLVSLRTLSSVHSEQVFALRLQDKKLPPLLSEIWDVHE
hcDAF12 ag: H. contortus DAF-12 receptor agonists, confirmation, cell-based, luminescence, HEK293, lit1-tk-luc, triplicate | HEK293 hcDAF-12 lit1-tk-luc reporter; % of Δ7-dafachronic acid response | activation, % at 6.8 µM | shares compounds with hcDAF12 agonist | actives 61% (n = 3,400) | AID 743032, 2013;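 active = mean activation across triplicate tests above the threshold derived from the earlier primary screen, cut at about 5.5% in these data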;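 also: 0% = DMSO only wells and 100% = 3 µM Δ7-dafachronic acid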
* hit, by the source's call; x = no result shown; ! = not confirmed by another sample. In the library only some 4.1% were active in any assay of this set; here they are far more common.

SMILES | PolyA inh | ssDAF12 agonist | DAX1 inh-1 | hcDAF12 agonist | hgDAF-12 ag | DAX1 inh-2 | LXR ag | hcDAF12 ag | others
COC(=O)C1=C(c2ccc(F)cc2OCc2ccccc2)C[C@@H]2CC[C@H]1N2C(=O)NCCCc1ccccc1 | x | -2 | 0 | -4 | -6 | 0 | x | x
CCN1C(=O)N(CC)C(=O)C2(Cc3ccccc3N3CCN(c4ccccc4)CC32)C1=O (centres undefined) | 3 | 0 | x | 8.7* | 10 | 1 | 0 | 3
Cc1cccc(N=Nc2ccc(N(C)C)cc2)c1 | -27 | 1.0* | 1 | 8.7* | 13* | 3 | 2 | 5
Clc1cc(Cl)cc(CN2Cc3ccccc3-n3nncc3C2)c1 | x | -1 | x | -3 | 5 | 0 | x | x
c1ccc2sc(NC3=NCCN3)nc2c1 | -64 | 0 | 2 | 9.3* | 7 | 1 | 1 | 7.2*
C=CCN1C[C@@H](C)N(C(c2ccc(C(=O)N(CC)CC)cc2)c2cccc(OC)c2)C[C@@H]1C (some centres undefined) | x | -2 | -1 | -4 | 1 | 3 | x | x
Cc1ccc(N)c(N)c1 | x | 0 | -2 | 3 | 10 | 6.6* | x | x | DAX1 inh confirm=5.5*;SF1 AF2mut Luc=3.2*
COc1ccc([C@@H]2C[C@H]3[C@@H](CN2)CON3C)cc1 | x | -1 | x | -3 | 0 | -1 | x | x
COc1ccc(C(=O)C2CCCN(CCc3ccccc3)C2)cc1OC (centres undefined) | x | 0 | x | 3 | 1 | 6.3* | x | x | DAX1 inh confirm=6.0*;SF1 AF2mut Luc=3.7*
Cc1nc2ccccc2c(=O)n1-c1cccc([N+](=O)[O-])c1 | 9 | 0 | 3 | -2 | -1 | 0 | x | x
C=C1[C@@H](C)C2[C@H](Cc3ccccc3)NC(=O)[C@]23[C@H](OC(C)=O)/C=C/[C@@](C)(O)C(=O)[C@@H](C)C/C=C/[C@H]3[C@@H]1O (some centres undefined) | x | 0 | x | 1 | -2 | 13* | x | x | DAX1 inh confirm=17*;SF1 AF2mut Luc=-2
Cc1c(N=Nc2c(O)n(-c3ccc(Br)cc3)c(=O)[nH]c2=O)c(=O)n(-c2ccccc2)n1C | -26 | -1 | 2 | -1 | -2 | 1 | x | x
COc1ccccc1N1CCN(Cc2ccccc2)CC1 | -23 | -2 | 0 | 0 | 1 | 0 | x | x
COc1ccc2nc(NC3=NCCN3)sc2c1 | -45 | 1.0* | 3 | 10* | 12* | 3 | 1 | 7.4*
CNC(=O)Oc1cccc(-c2cn3cc(Cl)ccc3n2)c1 | 23 | 2.5* | -6 | 15* | 13* | 5.8* | 2 | 16* | DAX1 inh confirm=14*;SF1 AF2mut Luc=5.1*
O=C(c1cc2cc(Cl)ccc2[nH]1)N1CCC2(CC1)OCCO2 | 2 | 1 | 1 | 6.4* | 6 | 4.6* | x | x | DAX1 inh confirm=3;SF1 AF2mut Luc=3.8*
Nc1ccccc1N=Cc1c(O)n(CCC2=CCCCC2)c(=O)[nH]c1=O | -18 | 1 | 3 | 9.6* | 11* | 3 | 0 | 1
CCC(C)N1C(=O)/C(=C\c2cc3c4c(c2)CCCN4CCC3)C(=O)NC1=S (centres undefined) | -11 | -1 | 0 | 0 | 2 | 0 | x | x
C[C@]12CCC3[C@@H](CCC4=CC(=O)CC[C@@]43C=O)C1CCC2=O (some centres undefined) | 3 | -1 | -1 | 0 | 3 | 0 | x | x
CN(C)C(Cc1ccccc1)C(=O)c1c[nH]c2ccccc12 (centres undefined) | 22 | 0 | -1 | 6.8* | 2 | 1 | 0 | 2
Brc1ccc(-[n+]2c(-c3ccccc3)cc(-c3ccccc3)cc2-c2ccccc2)cc1 | 17 | -2 | 4 | -5 | -6 | -2 | x | x
CN(C)c1ccc2c(c1)N=C(c1ccco1)OP2(=S)N1CCOCC1 (centres undefined) | 6 | 1.9* | 0 | 7.6* | 4 | 1 | 0 | 2
CC12CCC3C(CCCC4CC(=O)CCC43C)C1CCC2O (centres undefined) | x | -1 | 0 | -1 | 2 | 0 | x | x
COc1ccc(P2(=O)Nc3ccccc3N2)cc1 | 0 | 1.4* | 0 | 8.0* | 6 | 2 | 1 | 5
CC(C)c1ccc(N2C(=O)NC(=O)/C(=C/c3cnc(-c4ccccc4)nc3)C2=O)cc1 | 21 | -1 | 1 | -1 | -2 | 0 | x | x
C=CCn1c(O)c(/C=C2\C=Nc3ccccc32)c(=O)[nH]c1=O | -9 | 0 | x | 6.7* | 1 | 0 | 0 | 5
Cc1c(CC(=O)N2C[C@H]3C[C@@H](C2)c2cccc(=O)n2C3)c(=O)oc2cc(O)c(Cl)cc12 | -7 | -1 | 3 | 2 | -3 | 1 | x | x
NNCc1ccccc1 | x | -1 | 0 | 3 | 2 | 5.0*! | x | x | DAX1 inh confirm=2;SF1 AF2mut Luc=2.9*
CC(C)OC(=O)C1C(c2ccc(I)cc2)CC2CCC1N2C (centres undefined) | x | -2 | x | 0 | -1 | 0 | x | x
COc1ccc(C2(c3cccc(O)c3OC)CCN(C(C)=O)CC2)cc1O | -5 | 0 | -1 | -2 | 0 | 0 | x | x
